“And” between values parts separate entries of the source, which are not always exact repeats. Equal values may be shown once. The source made the active and inactive calls. The calls were made as follows: active = hit-call score of the fitted dose curve at least 0.9, where 1 is the maximum; inactive = score below 0.9.
Experiments:
[1] = read-out: Human Leukocyte Antigen - DR isotype (HLADR), HLA-DRA (gene 3122); experiment: BSK_BE3C_HLADR: BioMAP Diversity Plus: BE3C Assay for Human Leukocyte Antigen - DR isotype (HLADR) Biomarker Activity (AID 2283032); details: primary human bronchial epithelial cells; actives raise or lower the signal
Summary of the method: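 BioMAP BE3C format: human bronchial epithelium, 24 h compound treatment, ELISA detection of HLA-DR, with bidirectional analysis relative to DMSO.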

[2] = read-out: Vascular cell adhesion molecule 1 (VCAM1), VCAM1 (gene 7412); experiment: BSK_4H_VCAM1: BioMAP Diversity Plus: 4H Assay for Vascular cell adhesion molecule 1 (VCAM1) Biomarker Activity (AID 2283033); details: primary human endothelial cells (HUVEC); actives raise or lower the signal
Summary of the method: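 In this human endothelial (HUVEC) system, biomarker ELISA was run 24 h after compound addition, and total protein in parallel wells was assessed by SRB at 560 nm; DMSO served as negative control.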

[3] = read-out: Monokine induced gamma interferon (MIG), CXCL9 (gene 4283); experiment: BSK_BE3C_MIG: BioMAP Diversity Plus: BE3C Assay for Monokine induced gamma interferon (MIG) Biomarker Activity (AID 2283035); details: primary human bronchial epithelial cells; actives raise or lower the signal
Summary of the method: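 ELISA quantified MIG after 24 h exposure of primary bronchial epithelial cultures, analysed in both directions relative to DMSO. Cytotoxicity tracked in parallel cultures by sulforhodamine B staining.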

[4] = read-out: Plasminogen activator inhibitor-1 (PAI1), SERPINE1 (gene 5054); experiment: BSK_BE3C_PAI1: BioMAP Diversity Plus: BE3C Assay for Plasminogen activator inhibitor-1 (PAI1) Biomarker Activity (AID 2283037); details: primary human bronchial epithelial cells; actives raise or lower the signal
Summary of the method: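 In this multiplexed primary-cell system, bronchial epithelial cells receive test chemical and are sampled at 24 h. PAI-1 is read by ELISA, with DMSO serving as negative control for bidirectional fitting.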

[5] = read-out: urokinase plasminogen activator (uPA), PLAU (gene 5328); experiment: BSK_BE3C_uPA: BioMAP Diversity Plus: BE3C Assay for urokinase plasminogen activator (uPA) Biomarker Activity (AID 2283038); details: primary human bronchial epithelial cells; actives raise or lower the signal
Summary of the method: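 Using confluent primary human lung bronchial epithelial cultures, we dosed chemicals, waited 24 h, then ran a uPA ELISA, fitting bidirectionally against DMSO.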

[6] = read-out: Urokinase-type plasminogen activator receptor (uPAR), PLAUR (gene 5329); experiment: BSK_BE3C_uPAR: BioMAP Diversity Plus: BE3C Assay for Urokinase-type plasminogen activator receptor (uPAR) Biomarker Activity (AID 2283039); details: primary human bronchial epithelial cells; actives raise or lower the signal
Summary of the method: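 Chemically treated human bronchial epithelial cells (lung primary) are assayed for uPAR by ELISA after 24 h, with data fitted in both directions using DMSO as negative control.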

[7] = read-out: Interleukin-6 (IL6), IL6 (gene 3569); experiment: BSK_CASM3C_IL6: BioMAP Diversity Plus: CASM3C Assay for Interleukin-6 (IL6) Biomarker Activity for (AID 2283040); details: primary human coronary artery smooth muscle cells; actives raise or lower the signal
[8] = read-out: Tissue plasminogen activator (tPA), PLAT (gene 5327); experiment: BSK_BE3C_tPA: BioMAP Diversity Plus: BE3C Assay for Tissue plasminogen activator (tPA) Biomarker Activity (AID 2283041); details: primary human bronchial epithelial cells; actives raise or lower the signal
Summary of the method: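 Using human lung primary bronchial epithelial cells, tPA was measured by ELISA 24 h after dosing; data fitted relative to DMSO.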

Measured: AC50

c1ccc2cc(Nc3ccc(Nc4ccc5ccccc5c4)cc3)ccc2c1
inactive: [1] | [2] | [3] | [4] | [5] | [6] | [7] | [8]

CCC(C)c1cc([N+](=O)[O-])cc([N+](=O)[O-])c1OC(=O)OC(C)C (configuration not stated)
active: [1] 15.3 µM | [2] 8.04 µM | [3] 33 µM | [4] 20 µM | [5] 33.7 µM | [6] 35 µM | [7] 34.1 µM | [8] 13.6 µM

CCCCCCCCCCCCCCCC(=O)OC/C=C(C)/C=C/C=C(C)/C=C/C1=C(C)CCCC1(C)C
inactive: [1] | [2] | [3] | [4] | [5] | [6] | [7] | [8]

CSCCC=O
inactive: [1] | [2] | [3] | [4] | [5] | [6] | [7] | [8]

CC=Cc1ccc(OCC)c(O)c1
inactive: [1] | [2] | [3] | [4] | [5] | [6] | [7] | [8]

Cc1cc(CCC(=O)OCCOCCOCCOC(=O)CCc2cc(C)c(O)c(C(C)(C)C)c2)cc(C(C)(C)C)c1O
inactive: [1] | [2] | [3] | [4] | [5] | [6] | [7] | [8]

COc1ccc(CCN2CCC(Nc3nc4ccccc4n3Cc3ccc(F)cc3)CC2)cc1
inactive: [3] | [4] | [5] | [6] | [7] | [8]
active: [1] 7.88 µM | [2] 0.0041 µM

O=C(Nc1ccc2c(O)c(N=Nc3ccc(N=Nc4ccc(S(=O)(=O)O)cc4)cc3)c(S(=O)(=O)O)cc2c1)c1ccccc1
active: [8] 5.36 µM and 5.91 µM
inactive: [1] | [2] | [3] | [4] | [5] | [6] | [7]

CC(=O)c1c(C)c([N+](=O)[O-])c(C(C)(C)C)c([N+](=O)[O-])c1C
inactive: [1] | [2] | [3] | [4] | [5] | [6] | [7] | [8]

CCN(CC)C(=O)N(CC)CC
inactive: [1] | [2] | [3] | [4] | [5] | [6] | [7] | [8]

c1ccc(CCc2ccccc2)cc1
active: [1] 30.3 µM | [2] 35.9 µM | [4] 29.3 µM | [5] 28.9 µM | [6] 20 µM | [7] 26.8 µM | [8] 30.6 µM
inactive: [3]

O=CN1CCOCC1
inactive: [1] | [2] | [3] | [4] | [5] | [6] | [7] | [8]

CC(=O)C1(C)CC2=C(CCCC2(C)C)CC1C (configuration not stated)
active: [1] 13.8 µM | [2] 9.63 µM | [3] 34.9 µM | [4] 20 µM | [5] 20 µM | [6] 20 µM | [7] 14 µM | [8] 12.7 µM

COc1ccc(OC)c(N=Nc2c(O)ccc3ccccc23)c1
inactive: [3] | [4] | [5] | [7] | [8]
active: [1] 3.41 µM | [2] 20 µM | [6] 5.41 µM

O=C1c2ccccc2C(=O)c2c(O)ccc(O)c21
inactive: [1] | [2] | [3] | [4] | [5] | [6] | [7] | [8]

COc1cc(Cl)c(OC)cc1N
inactive: [1] | [2] | [3] | [4] | [5] | [6] | [7] | [8]

CN(C)C(=S)SC(=S)N(C)C
inactive: [4] | [7] | [8]
active: [1] 13.7 µM | [2] 26.9 µM | [3] 34.9 µM | [5] 19.9 µM | [6] 31.7 µM

CC1(C)C2=CCCC(C)(C)[C@]23CC[C@H]1C3
active: [1] 20 µM | [7] 30.2 µM | [8] 31.5 µM
inactive: [2] | [3] | [4] | [5] | [6]

C[C@@H]1CCN(C(=O)[C@H](CCCN=C(N)N)NS(=O)(=O)c2cccc3c2NC[C@H](C)C3)[C@@H](C(=O)O)C1
inactive: [1] | [2] | [3] | [4] | [5] | [6] | [7] | [8]

CN(C)C(=O)Nc1ccc(Oc2ccc(Cl)cc2)cc1
active: [7] 0.0427 µM | [8] 4.19 µM
inactive: [1] | [2] | [3] | [4] | [5] | [6]

C=C(C)C(=O)OCC(CC)(COC(=O)C(=C)C)COC(=O)C(=C)C
inactive: [1] | [3] | [4] | [5] | [6] | [7] | [8]
active: [2] 19.7 µM

c1ccc(Oc2ccccc2)cc1
inactive: [1] | [3] | [4] | [5] | [6] | [7] | [8]
active: [2] 28.8 µM

CN(c1nccc(=O)[nH]1)C1CCN(c2nc3ccccc3n2Cc2ccc(F)cc2)CC1
inactive: [1] | [3] | [4] | [5] | [6] | [7] | [8]
active: [2] 0.0185 µM

CS(=O)(=O)OCCCCOS(C)(=O)=O
inactive: [1] | [2] | [3] | [4] | [5] | [6] | [7] | [8]

Source: PubChem BioAssay (EPA / NIEHS)
